# Source: PubChem (National Center for Advancing Translational Sciences (NCATS))
# Pf growth 96h: P. falciparum growth inhibition at 96 hour, primary screen for plastid delayed-death inhibitors. 320,000 compounds, 6.9% hits. Potency, µM (titrated, usually from 28.7 µM), for the others: at the highest dose activity change, negative = inhibition, usual class: inhibitors. AID 504834. P. falciparum luciferase reporter growth, 96 h
#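 Parasite growth measured via integrated firefly luciferase reporter in P. falciparum. Infected erythrocytes at 2% hematocrit, 0.05% parasitemia final were treated 96 hours at 37 C under 5% CO2, and luminescence was read.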
# Pf growth 48h: P. falciparum growth inhibition at 48 hours (one generation) | Potency, µM (series often up to 28.7 µM), for inactives: at the highest dose activity change, negative = inhibition, hits mostly inhibitors | AID 504832 | 310,000 compounds, 5.9% hits | P. falciparum luciferase growth in erythrocytes, 48 h
#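 Cell-based growth assay: transgenic P. falciparum expressing firefly luciferase, cultured in red cells within RPMI 1640 containing 0.5% w/v Albumax, 24 mM bicarbonate and gentamycin. A drop in luciferase activity indicates inhibition.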
# AmpC no deterg: AmpC beta-lactamase inhibition without detergent. AmpC nitrocefin hydrolysis, absorbance 480 nm, 0.0001% Triton. 330,000 compounds, 0.52% hits. Potency, µM (series often up to 57.1 µM), without a hit: at the highest dose activity change, negative = inhibition, most hits filed as inhibitors. P00811;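 note: plate controls were no compound for no effect and no enzyme for full effect; nearly all actives have a fitted effect of over 20% in size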
# Target sequence (P00811 whole entry, looked up): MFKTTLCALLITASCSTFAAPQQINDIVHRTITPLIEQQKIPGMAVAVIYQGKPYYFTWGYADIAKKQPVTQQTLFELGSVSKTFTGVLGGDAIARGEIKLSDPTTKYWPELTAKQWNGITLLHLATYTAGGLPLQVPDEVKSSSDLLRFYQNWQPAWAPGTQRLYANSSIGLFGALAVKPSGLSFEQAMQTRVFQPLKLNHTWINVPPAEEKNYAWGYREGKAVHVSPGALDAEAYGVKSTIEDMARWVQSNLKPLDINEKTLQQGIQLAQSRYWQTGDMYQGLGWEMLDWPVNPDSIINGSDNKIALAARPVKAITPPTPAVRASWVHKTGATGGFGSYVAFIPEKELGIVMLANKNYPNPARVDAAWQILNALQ
#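 AmpC (5.3 nM in the dispensed reagent) in 20 mM phosphate pH 7.0 with 0.01% (detergent screen) or 0.0001% Triton X-100 was preincubated with compounds for 15 min at room temperature. Nitrocefin was then added from an 800 uM solution, and hydrolysis was followed at 480 nm.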
# AMA1 RON2 block: inhibitors of Plasmodium falciparum AMA1-RON2 interaction | AlphaScreen AMA1-biotinylated RON2 peptide binding | Potency, µM (titrated, usually from 58.2 µM), inactives show top-dose activity change, negative = inhibition, hits mostly inhibitors | 360,000 compounds, 0.2% hits;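 note: 0% = vehicle wells and -100% = peptide control; nearly all actives have a fitted effect of over 45% in size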
#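 AMA1 (3D7) with his tag at 25 nM final met compounds first, then biotinylated RON2 peptide at 25 nM; detection used donor plus acceptor beads, 10 µg/mL apiece, read by AlphaScreen after 30 min at room temperature.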
# AmpC inh detg: blocks E. coli AmpC beta-lactamase in detergent assay; 370,000 compounds, 0.041% hits; AmpC hydrolysis of nitrocefin, absorbance 480 nm, 0.01% Triton; Potency, µM (titrated, usually from 114 µM), for inactives: at the top dose activity change, negative = inhibition, usual class: inhibitors; P00811;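 note: 0% = no-compound wells and -100% = no-enzyme wells; nearly all actives have a fitted effect of over 25% in size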
#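 AmpC (5.3 nM in the dispensed reagent) in 20 mM phosphate pH 7.0 with 0.01% (detergent screen) or 0.0001% Triton X-100 was preincubated with compounds for 15 min at room temperature. Nitrocefin was then added from an 800 uM solution, and hydrolysis was followed at 480 nm.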
# HCV inhibitor: HCV inhibition | Huh7.5.1 HCVcc-Cre infection, luciferase reporter, 44 h | Potency, µM (highest dose often 41.8 µM), inactives show at the highest dose activity change, negative = inhibition, actives largely listed as inhibitors | 340,000 compounds, 3.4% hits | AID 651820
#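 Antiviral activity was scored by luciferase reporter output from cells infected with HCVcc-Cre (~0.5 moi) in presence of compound, 44 h infection period, cells seeded 1,000/well 4 h prior.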
# Numbers without * were called inactive; ? = inconclusive; nt = no result shown; [ ] = remark or other dose. Sampled rows, rich in hits. Any-hit rate of the full collection: about 11%. Calls come from the whole dose curve; as a rule, active = well fitted curve in the direction sought with a large enough effect; inconclusive = small, poorly fitted or top-dose-only effect, or another doubt; inactive = no such curve, though single readings can be large; an effect the other way counts as inactive or inconclusive. Unless noted, % is set by controls: 0 for no effect and ±100 for the full control effect; potency is the fitted concentration of half-maximal effect.
SMILES,Pf growth 96h,Pf growth 48h,AmpC no deterg,AMA1 RON2 block,AmpC inh detg,HCV inhibitor
Cc1cc(N/N=C/c2ccc(Cl)cc2Cl)nc(NCc2ccccc2)n1,?,0.329µM*,-20.4%,-1.8%,-5.3%,?
CC(C)(C)OC(=O)CC1(C#N)c2ccccc2C(Br)=CN1C(=O)c1ccccc1 (stereo unspecified),11.7µM*,11.7µM*,-16.0%,-5.9%,?,?
Cc1ccc(C2CCN(C(=O)Nc3ccc(Cl)c(Cl)c3)C2)cc1 (stereo unspecified),nt,nt,nt,nt,-7.0%,nt
CC(C)(C)OC(=O)N1CCC(CC2CC(c3ccccc3)=NO2)(C(=O)O)CC1 (stereo unspecified),nt,nt,nt,28.8%,nt,38.5%
Cc1cc(C)cc(-n2ncc3c2CCCC3NC(=O)c2cc(C)n(C)n2)c1 (stereo unspecified),2.2%,-20.2%,145.0%,-1.9%,4.9%,?
Cc1c(Cl)ccc2c(C(=O)Nc3cc(C(C)(C)C)on3)cc(-c3ccccn3)nc12,2.08µM*,0.0%,-20.3%,13.6%,?,1.2%
CC(C)C[C@H](NC(=O)c1nc[nH]c1C(=O)N[C@@H](CC(C)C)C(=O)OC(C)(C)C)C(=O)OCc1ccccc1,?,?,-0.4%,96.5%,?,-24.0%[8.37 µM]
O=c1[nH]c(SCc2ccc([N+](=O)[O-])cc2)nc2[nH]ncc12,7.38µM*,?,-8.8%,4.4%,3.3%,14.7%
CCOC(=O)c1cc(-c2ccccc2)n(CC(=O)N(C)c2ccc(OC)cc2)c1C,nt,nt,nt,nt,11.6%,nt
COc1cccc(OCc2nnc(SCC(=O)NNC(=O)C3CCCCC3)n2C)c1,13.1µM*,-7.6%,15.7%,116.5%,?,15.1%
Cc1cc(S(=O)(=O)NCc2ccc(S(N)(=O)=O)cc2)c(C)s1,?,-6.0%,-15.6%,1.1%,2.7%,15.4%
O=C(Nc1nc(-c2ccccn2)cs1)c1ccc(F)c(S(=O)(=O)N2CCOCC2)c1,0.828µM*,1.47µM*,-3.3%,-57.9%,-25.9%,3.55µM*
CCOC(=O)c1c(C)[nH]c(C)c1S(=O)(=O)N1CCCC(C(=O)N2CCN(c3cccc(C)c3C)CC2)C1 (stereo unspecified),nt,nt,nt,nt,-6.8%,nt
COc1ccc(OC)c(C(c2nnnn2C2CCCC2)N2CCN(c3ccccc3F)CC2)c1 (stereo unspecified),?,4.15µM*,36.6%,-17.2%,-18.0%,?
Cc1c(-c2ccc(Cl)cc2)c(=O)oc2c(CN3CCOCC3)c(O)ccc12,nt,nt,nt,nt,21.6%,nt
Cc1ccc(S(=O)(=O)c2cc3ccccc3oc2=O)cc1,8.6%,60.2%,-13.6%,5.6%,4.7%,3.9%
CCc1ccc(OCC(=O)N(Cc2ccc(OC)cc2)C2CCS(=O)(=O)C2)cc1 (stereo unspecified),nt,nt,nt,nt,2.1%,nt
Cc1cc(=O)n2nc(N3CCCC(C(=O)Nc4ccc(C)c(C)c4)C3)sc2n1 (stereo unspecified),?,22.9%,65.5%,-0.7%,-3.6%,?
O=C(Cn1c(=O)c2cccn2c2ccccc21)NCCc1ccc(Cl)cc1,10.4µM*,27.2%,-8.5%,-6.9%,-3.4%,-2.6%
CCOC(=O)c1ccc(Nc2nc3nonc3nc2Nc2cccc(C)c2C)cc1,nt,nt,nt,nt,4.9%,nt
CCOC(=O)N1CCC(NC(=O)c2ccc3c(c2)N=C(CC)c2ccccc2S3)CC1,?,?,141.7%,-21.6%,4.3%,10µM*
COc1ccc2[nH]c(C)c(CCNc3ccc(C(F)(F)F)cc3[N+](=O)[O-])c2c1,14.7µM*,?,-19.3%,?,-7.4%,-9.0%
CCOc1ccccc1NC(=O)Cn1nnc(-c2ccc(OCC)c(OCC)c2)n1,nt,-11.5%,36.0%,-1.1%,?,8.91µM*
COC(=O)c1sc(NC(=O)c2cc(-c3ccccc3)nc3ccccc23)c(C#N)c1C,-22.0%,-19.2%,-44.9%,1.0%,56.2µM*,11.2µM*
Cc1ccc(Cl)cc1OCC(=O)NCCOC(=O)Nc1sc(=S)n(C)c1C,-28.3%,0.1%,17.4%,-1.4%,-10.7%,?
SMILES,Pf growth 96h,Pf growth 48h,AmpC no deterg,AMA1 RON2 block,AmpC inh detg,HCV inhibitor
COc1ccc(CCC(=O)Nc2ccc(S(=O)(=O)N3CCOCC3)cc2)cc1,230.6%,-17.6%,-12.3%,12.3%,-7.0%,-19.4%
CC(CCc1ccco1)NC(=O)CSc1cc(=O)n(C)c2ccccc12 (stereo unspecified),4.15µM*,50.4%,14.9%,4.3%,-3.1%,-6.2%
CC(NC(N)=O)C12CC3CC(CC(C3)C1)C2 (stereo unspecified),-25.5%,14.4%,-5.4%,20.8%,?,9.4%
Nc1c(S(=O)(=O)c2ccccc2)c2nc3ccccc3nc2n1/N=C/c1ccco1,?,?,-40.6%,3.2%,?,?
Cc1ccc2c(c1)-c1c(cnn1CC(=O)NC(C)CCc1ccco1)CO2 (stereo unspecified),-11.0%,?,11.1%,-3.1%,?,?
COc1cccc(-n2nnnc2SCC(=O)c2cc(OC)ccc2OC)c1,11.7µM*,21.0%,-16.7%,nt,5.9%,nt
O=C(Cc1ccc2c(c1)CCCC2)Nc1ccccc1Br,2.62µM*,3.7µM*,-40.8%,-7.3%,4.6%,7.7%
COC(=O)[C@]1(CC(C)C)N[C@H](c2ccc(-c3ccc(F)cc3)c(OC)c2)[C@@H]2C(=O)N(C)C(=O)[C@@H]21,1.85µM*,7.38µM*,232.5%,-5.7%,-4.5%,?
CC(C)(C)c1ccc(C(=O)NC2=NC(c3cccc(F)c3)CC(=O)N2)cc1 (stereo unspecified),nt,nt,nt,nt,21.3%,nt
CCC(=O)N1CCc2cc(S(=O)(=O)CCC(=O)N3CCN(c4ccccc4Cl)CC3)ccc21,nt,nt,nt,nt,-4.0%,nt
Cc1ccc(OCCN2CCNCC2)c([N+](=O)[O-])c1,14.3%,11.7%,-6.6%,-28.6%,-9.3%,6.5%
CCc1ccccc1NC(=S)N=Nc1c(O)n(C)c2ccc(S(=O)(=O)N3CCOCC3)cc12,1.85µM*,3.29µM*,35.7%,32.4%,?,-27.4%
Cc1ccc(SCC(=O)Nc2ccc(-c3nc4ccccc4[nH]3)cc2)cc1,41.2%,11.7µM*,-23.3%,-1.7%,-8.7%,?
COc1cc(/C=C2\SC(=S)N(Nc3ccccc3)C2=O)ccc1O,1.1%,46.0%,-21.1%,?,-13.1%,1.3%
O=C(CSc1nnc(CNC(=O)c2ccco2)o1)Nc1cccc(Cl)c1,5.86µM*,14.5%,-14.4%,14.2%,2.6%,10.3%
CCN(CC)CCNCc1cc(Br)ccc1OCC(=O)NCc1ccccc1,11.7µM*,?,39.4%,12.0%,5.7%,-19.9%
CCOc1ccccc1NC(=O)C(C)n1nnc2sc3c(c2c1=O)CCCC3 (stereo unspecified),nt,nt,nt,nt,18.0%,nt
